This test is described as follows: NCI Yeast Anticancer Drug Screen. Data for the mlh1 strain (AID 171).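 Also: 0% = growth of vehicle-treated control cultures of the same strain.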 The conditions noted are these: S. cerevisiae mlh1 strain growth inhibition, stronger effect = higher value. The method, then:
Growth inhibition of yeast strains with defined genetic alterations is measured as a screen for potential anti-cancer activity. Selected strains with alterations in DNA damage repair or cell cycle control were exposed to compounds and growth inhibition was measured relative to vehicle treated controls. The strain used in this assay is mlh1

The panel holds about 79,000 compounds, 15% with a hit somewhere; the sample as a whole holds those more often. A number with no mark means an inactive call. Active and inactive are the calls of the source. Rule as the data show it: active = growth inhibition above about 70%; inactive = the rest.

As for `NCCc1ccc(OCc2ccccc2)c(OCc2ccccc2)c1`, the growth inhibition is, setting by setting: (at 1.2 µM) -38%; (at 3.7 µM) -12%; (at 11.0 µM) 43%; (at 33.0 µM) 95% (active); (at 100.0 µM) 96% (active).
`CC[C@]1(O)CC(OC2CC(N(C)C)C(O)C(C)O2)c2c(cc3c(c2O)C(=O)c2c(O)cccc2C3=O)[C@@H]1C(=O)OC` (stereo not given in full): the growth inhibition is -4% (at 1.2 µM); 6% (at 3.7 µM); 9% (at 11.0 µM); 90% (active) (at 33.0 µM); 96% (active) (at 100.0 µM).
For `C/C(=N\NC(N)=O)C(CN1CCOCC1)C(c1ccccc1)c1c(O)c2ccccc2oc1=O` (stereo not given) the same measures were -2%, 1%, 0%, -3% and 1%.
The like results for `CC1=C(N2CC2)C(=O)c2ccccc2C1=O` were, in that order, 7%, -3%, 2%, 9% and 64%.
Turning to `CCN(CC)CCBr`, the growth inhibition was -1% (at 1.2 µM); -1% (at 3.7 µM); -1% (at 11.0 µM); -2% (at 33.0 µM); -1% (at 100.0 µM).
In the case of `CN(N=O)C(=O)NNC(=O)N(C)N=O`, the growth inhibition (at 1.2 µM) was -1%; the growth inhibition (at 3.7 µM) is -3%; the growth inhibition (at 11.0 µM) is 7%; the growth inhibition (at 33.0 µM) is 31%; the growth inhibition (at 100.0 µM) was 68%.
The like results for `O=[N+]([O-])c1cc(S(=O)(=O)F)ccc1Cl` were, in that order, 15%, 19%, 29%, 95% (active) and 99% (active).
The like results for `Cc1cc[n+](C2=C(Nc3cccc(C(F)(F)F)c3)C(=O)c3ccccc3C2=O)cc1` were, in that order, 3%, -2%, 1%, 1% and 10%.

The values above are taken from PubChem BioAssay (NCI).
